The values below come from the supplement of paper PMC10600219.

The full ranking holds about 2,800 compounds; the median of “cell viability relative to vehicle” is about 0.98, and the lowest 2% start at about 0.45. The sample as a whole holds a higher share of the lowest values than the screen did.

In this experiment the test system is NCI-H2228 alectinib-DTP. In words: cell viability relative to vehicle (fraction of vehicle); NCI-H2228 is an ALK-positive lung cancer line and DTP means drug-tolerant persister; higher = less growth inhibition. The settings on record: 100 nM; treatment time 6 days. The gist of the method: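 NCI-H2228 parental cells and drug-tolerant persister cells were plated in 384-well plates; the persisters had been generated with 1000 nM of a targeted drug over 13 days. One day later, the 3114-agent TargetMol anti-cancer compound library was added at 100 nM, with DMSO serving as vehicle. ATP was measured 6 days after that using the CellTiter-Glo 3D Cell Viability Assay. Values are cell viability expressed relative to vehicle-treated cells.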
Molecule `CC(C)=CCC[C@](C)(O[C@@H]1O[C@H](CO)[C@@H](O)[C@H](O)[C@H]1O)[C@H]1CC[C@]2(C)[C@@H]1[C@H](O)C[C@@H]1[C@@]3(C)CC[C@H](O)C(C)(C)[C@@H]3[C@@H](O[C@@H]3O[C@H](CO)[C@@H](O)[C@H](O)[C@H]3O[C@@H]3O[C@@H](C)[C@H](O)[C@@H](O)[C@H]3O)C[C@]12C` [Ginsenoside Re] displayed a cell viability of 0.852. `C[C@H]1CNC(=O)c2cnn3ccc(nc23)N[C@H](C)c2cc(F)ccc2O1` gave a cell viability of 0.904.

Molecule `NC(=O)c1nc(-c2c(F)cccc2Cl)oc1Nc1ccc(C(=O)N2CCOCC2)cc1` displayed a cell viability of 0.929. In the case of `C=C(C)[C@@H]1CC[C@]2(C(=O)O)CC[C@]3(C)[C@H](CC[C@@H]4[C@@]5(C)CCC(=O)C(C)(C)[C@@H]5CC[C@]43C)[C@@H]12` [Betulonic acid] it was 1.08. For `O=C(Nc1ccc(C(O)(C(F)(F)F)C(F)(F)F)cc1)c1ccc(C(F)(F)F)cc1` the value was 0.963; for `CN(C)C(=S)NN=C(c1ccccn1)c1ccccn1`, 0.45; for `Clc1ccc(NN=C(c2ccccc2)c2ccccn2)nc1`, 0.74. In the case of `NNC(=O)c1ccccn1` [2-Picolinyl hydrazide], the cell viability amounted to 1.02.

Consider `CC1=C(C(=O)Nc2ccc3[nH]ncc3c2)C(c2ccc(F)cc2)NC(=O)N1` (stereo not given), for which the cell viability is 1.09. For `CN1CCN(c2ccc(-c3ccncc3-c3cc(F)c(O)c(F)c3)cc2)CC1` the value was 1.11. Regarding `CCc1cnn2c(NCc3ccc[n+]([O-])c3)cc(N3CCCC[C@H]3CCO)nc12` [Dinaciclib], the cell viability was 0.17. For `COc1ccc(CNc2nc(N3CCC[C@H]3CO)ncc2C(=O)NCc2ncccn2)cc1Cl` [Avanafil], the cell viability worked out at 0.984. For `COc1cc2c3cc1Oc1c(OC)c(OC)cc4c1[C@@H](Cc1ccc(O)c(c1)Oc1ccc(cc1)C[C@@H]3N(C)CC2)N(C)CC4` [Berbamine] the value was 1.09; for `CC(=O)Oc1cc(C)c(OC(C)=O)c2ccccc12` [Menadiol Diacetate], 1.11. For `COc1ccc(/C(C#N)=C/c2ccc(N3CCC(O)CC3)s2)cc1OC` the value was 0.953; for `COc1cc(N2CCC(N3CCN(C)CC3)CC2)ccc1Nc1ncc(Cl)c(-c2c[nH]c3ccccc23)n1`, 0.893; for `Cc1cc(C(=O)Nc2nc3cccc(Cl)c3n2[C@@H]2CCCCN(C(=O)/C=C/CN(C)C)C2)ccn1` [Nazartinib], 0.907. For `CN(C)C/C=C/C(=O)Nc1ccc(C(=O)Nc2cccc(Nc3ncc(Cl)c(-c4c[nH]c5ccccc45)n3)c2)cc1` the value was 0.346; for `CN(C)C/C=C/C(=O)Nc1ccc(C(=O)N2CCC[C@@H](Nc3ncc(Cl)c(-c4c[nH]c5ccccc45)n3)C2)cc1`, 0.437; for `CCOc1cc2ncc(C#N)c(Nc3ccc(F)c(Cl)c3)c2cc1NC(=O)/C=C/CN(C)C` [Pelitinib], 0.507. Consider `Cc1cc(NC(=O)c2cccc(NC(=O)/C=C/CN(C)C)c2)ccc1Nc1nccc(-c2cccnc2)n1`, for which the cell viability amounted to 0.841. For `COc1ccc(C(c2c[nH]c3ccccc23)c2c[nH]c3ccccc23)cc1` the value was 1.04; for `CC1(C)CC[C@]2(C(=O)O)CC[C@]3(C)C(=CC[C@@H]4[C@@]5(C)C[C@@H](O)[C@H](O)C(C)(C)[C@@H]5CC[C@]43C)[C@@H]2C1` [Maslinic acid], 0.962; for `CC(=O)c1ccc(NC2=C(Cl)C(=O)c3ccccc3C2=O)cc1`, 0.908. For `COC(=O)c1cc(O)c(O)c(O)c1` [Methyl gallate] the value was 1.07; for `OC1CCC(Oc2cccc3cnc(Nc4ccc5nc[nH]c5c4)nc23)CC1` (stereo not given), 1.02. For `Cc1nn(C)cc1-c1nc2c(N3CCN(Cc4ccc(Cl)cc4)CC3)c(Cl)cnc2[nH]1` the value was 0.998.

Take `CCCCC/C=C\C/C=C\CCCCCCCC(=O)O` [Linoleic acid]: the cell viability turned out to be 0.87. For `Cc1c(C)c(NCC(=O)N(C)C2CCN(Cc3ccc(C(N)=O)cc3)CC2)c(C)c(C)c1N` the value was 0.837.

For the molecule `O=C(Nc1ccc(CN2CCOCC2)cc1)c1ccc(-c2cccc(Cl)c2)o1`, the cell viability is 0.816.

Consider `COCCN1CCN(Cc2ccc(-c3n[nH]c4c3C(=O)c3c(NC(=O)NN5CCOCC5)cccc3-4)cc2)CC1`, for which the cell viability amounted to 0.3.

As for `CCNC(=O)c1noc(-c2cc(C(C)C)c(O)cc2O)c1-c1ccc(CN2CCOCC2)cc1` [Luminespib], the cell viability came out at 0.48. Take `CONC(=O)Nc1ccc(-c2sc3c(c2CN(C)C)c(=O)n(-c2ccc(OC)nn2)c(=O)n3Cc2c(F)cccc2F)cc1` [Relugolix]: the cell viability is 1.12. In the case of `COc1ccc(S(=O)(=O)/N=C2\C=CC=C\C2=C/C=C2C=CN(O)C=C2)cc1` it was 0.935. In the case of `COC(=O)c1c2c(c3ccccc3c1O)OC(C)(C)C=C2` [Mollugin] it was 1.05.

Regarding `Cc1c(O)c(C)c2c(c1O)C(=O)C[C@@H](c1ccc(O)cc1)O2` [Farrerol], the cell viability stood at 0.874. In the case of `CN1CCN(CCCNc2ncc(Cl)c(-c3cc4c(C(=O)NC5CC5)cccc4s3)n2)CC1` it was 0.958. For `Cc1nc(Nc2ncc(C(=O)Nc3c(C)cccc3Cl)s2)cc(N2CCN(CCO)CC2)n1` [Dasatinib] the value was 0.348. In the case of `Cc1nc(Nc2ncc(C(=O)Nc3c(C)cccc3Cl)s2)cc(N2CCN(CCO)CC2)n1` [Dasatinib monohydrate] it was 0.489; in that of `Cc1cc(Nc2cc(N3CCN(C)CC3)nc(Sc3ccc(NC(=O)C4CC4)cc3)n2)n[nH]1` [Tozasertib], 0.762.

`Cc1nn2c([nH]c(=O)c3cccnc32)c1C#N` came in with a cell viability of 1.02.

For `O=C(NOCCO)c1cc(CN2OCCCC2=O)c(F)c(F)c1Nc1ccc(I)cc1F`, the cell viability amounted to 0.84. Molecule `CC(C)n1nc(-c2cc3cc(O)ccc3[nH]2)c2c(N)ncnc21` [Torkinib] gave a cell viability of 0.733. `CC(C)Oc1ccc(-c2nn([C@@H](C)c3oc4ccc(F)cc4c(=O)c3-c3cccc(F)c3)c3ncnc(N)c23)cc1F`: the cell viability was determined as 0.937. For `CC(C)n1nc(-c2ccc3oc(N)nc3c2)c2c(N)ncnc21` the value was 0.37; for `Nc1ccc(-c2cnc(N)c(-c3ccc(Cl)cc3)c2)cn1`, 1.07; for `Oc1cc(-c2nc(-c3ccccc3)[nH]c2-c2ccncc2)ccc1Cl`, 1.22. In the case of `CC(C)CN(CC(=O)N1CCN(CC(OCc2ccc3ccccc3c2)c2ccc(Cl)cc2Cl)CC1)CC(C)C` (stereo not given) it was 1.12; in that of `CC(=O)O[C@H]1CC(=O)OC(C)(C)[C@@H]2CC(=O)[C@]3(C)[C@H](CC[C@@]4(C)[C@@H](c5ccoc5)OC(=O)[C@H]5O[C@]543)[C@@]12C` [Nomilin], 1.15; in that of `CC(=O)O[C@@H]1C[C@H](O)[C@@]23CO[C@@H](O)[C@]1(C)[C@@H]2C[C@@H](O)[C@]1(C)[C@@H]3C(=O)[C@H](OC(C)=O)[C@@]2(C)[C@H](c3ccoc3)C[C@H]3O[C@]321` [Toosendanin], 0.408.
